{"source": "PubChem BioAssay (NCATS)", "note": "Results filed as inconclusive are left out. Active and inactive are the calls of the source. Calls follow the shape of the dose curve; as a rule, active = well fitted activation curve with a large enough effect; inconclusive = small, poorly fitted or top-dose-only effect; inactive = flat fitted curve, though single readings scatter."}
{"experiment": "Primary redox qHTS assay for identification of artifact compounds. (AID 1845223)", "details": "Amplex Red/HRP redox cycling with DTT, fluorescence; series mostly up to 53.8 µM", "in_short": "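Amplex Red (25 uM) and HRP (250 mU/mL) in HBSS, with compounds for 15 min, then 250 uM DTT for 30 min, room temperature, dark. Fluorescence 525/598 nm read; normalized to DMSO and 10 uM DA3003; Hill fit.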"}
{"compound": "Cc1nc(N)sc1-c1ccnc(Nc2ccc(N3CCOCC3)cc2)n1", "outcome": "inactive"}
{"compound": "O=c1[nH]cnc2c1ncn2[C@H]1CC[C@@H](CO)O1", "outcome": "inactive"}
{"compound": "COc1cc2c(cc1OC)CN(CCc1ccc(NC(=O)c3cc(OC)c(OC)cc3NC(=O)c3cnc4ccccc4c3)cc1)CC2", "outcome": "inactive"}
{"compound": "CC(C)(C)Cn1c(N)nc2ccc(-c3[nH]c(C(C)(C)C)nc3-c3ccc(F)cc3)nc21", "outcome": "inactive"}
{"compound": "CC(=O)Nc1ccc([C@H](C)C(=O)Nc2ncc(C(C)C)s2)cc1", "outcome": "inactive"}
{"compound": "COc1ccc(Cc2ccc(NC(N)=O)cc2)cc1-c1cccc(Cl)c1", "outcome": "inactive"}
{"compound": "CNC1CCC(N(Cc2cccc(-c3ccncc3)c2)C(=O)c2sc3c(F)ccc(F)c3c2Cl)CC1", "note": "(configuration not stated)", "outcome": "inactive"}
{"compound": "CN(C[C@@H]1COCCO1)S(=O)(=O)Nc1ccc2ccc3ncc(-c4cnn(C)c4)cc3c(=O)c2c1", "outcome": "inactive"}
{"compound": "CC(C)C(=O)Nc1ncc(-c2cc(C(F)F)nn2-c2c(Cl)cccc2Cl)s1", "outcome": "inactive"}
{"compound": "CC(C)C(=O)Oc1ccc(CO)cc1[C@H](CCN(C(C)C)C(C)C)c1ccccc1", "outcome": "inactive"}
{"compound": "COc1cc2ncnc(-n3nc(-c4ccccn4)nc3N)c2cc1OC", "outcome": "inactive"}
{"compound": "COCCOC(=O)C1=C(C)NC2=C(C(=O)CC(c3ccccc3OC)C2)C1c1cccc(O)c1", "note": "(configuration not stated)", "outcome": "inactive"}
{"compound": "C=C1C(=O)[C@@]23C(CC[C@@H]1[C@H]2O)[C@@]12CO[C@]3(O)[C@@H](O)[C@@H]1C(C)(C)CC[C@@H]2O", "note": "(some centres not stated)", "outcome": "inactive"}
{"compound": "COc1ncc(-c2ccc3nccc(-c4ccnnc4)c3c2)cc1NS(=O)(=O)c1ccc(F)cc1F", "outcome": "inactive"}
{"compound": "Cc1ccc(Nc2cc(-c3cccc(N4C(=O)c5ccccc5C4=O)c3)ncn2)cc1NS(C)(=O)=O", "outcome": "inactive"}
{"compound": "CS(=O)c1ccc(-c2nc(-c3ccc(F)cc3)c(-c3ccncc3)[nH]2)cc1", "note": "(configuration not stated)", "outcome": "inactive"}
{"compound": "CC(C)(C)c1cc(C(=O)O)c(NC(=O)Nc2ccc3[nH]ncc3c2)s1", "outcome": "inactive"}
